Source: PubChem BioAssay (National Center for Advancing Translational Sciences (NCATS))
Compounds with a hit are over-represented: about 1.5% of the library has one in this group of screens.
PI5P4Ka inh = blocks human PI5P4K alpha kinase activity | hit rate 1.2% among 330,000 | AID 652105 | P48426 | max response, % | PI5P4Kalpha enzyme, ADP-Glo luminescence, 60 min; hits give low values; active means max response of -50% or lower; inconclusive means between -30% and -50%; inactive means -30% or higher; further: value at the top dose of about 77 µM
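Luminescence from ADP-Glo served as readout of PI5P4Kalpha activity in a qHTS format. Reaction: enzyme, substrate, compound, ATP at 5 microM final, 60 min at RT.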
KAT2A inh = GCN5L2 (KAT2A) acetyltransferase inhibition. Potency, µM (titrated, usually from 58.9 µM), inactives show at the top dose activity change, negative = inhibition, actives largely listed as inhibitors. AID 504327. Q92830. GCN5L2 HAT assay, ThioGlo1 CoA-SH fluorescence. hit rate 0.21% among 390,000; further: potency means the concentration at half of the fitted maximal effect
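Fluorescence readout, Ex340nm/Em540nm: ThioGlo1 (50uM final) reacts with free CoA thiol released as 20nM GCN5L2 acetylates H3(1-25) peptide (75uM) using acetyl-CoA (70uM). Compound and enzyme sat 15 min beforehand; 20 min room-temperature reaction.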
APEX1 inh = inhibitors of human APE1 endonuclease. hit rate 0.35% among 350,000. P27695. Potency, µM (series often up to 65.8 µM), inactives show top-dose activity change, negative = inhibition, actives largely listed as inhibitors. recombinant APE1, TAMRA/BHQ-2 abasic DNA cleavage fluorescence;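 further: potency means the concentration at half of the fitted maximal effect; plate controls were vehicle for no effect and reference inhibitor for full effect; nearly all actives have a fitted effect of over 55% in size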
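Incision of a quenched TAMRA/BHQ-2 THF abasic-site duplex (50 nM) by 0.75 nM APE1, after 15 min compound preincubation, measured as fluorescence increase over three 60 s reads. Values normalized to buffer, DMSO and NSC13755 control wells.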
FEN1 inh = inhibitors of human flap endonuclease 1 | Recombinant FEN1 flap cleavage, fluorescence, 15 min | Potency, µM (titrated, usually from 114 µM), without a hit: at the highest dose activity change, negative = inhibition, usual class: inhibitors | hit rate 0.35% among 390,000 | AID 588795; further: potency means the concentration at half of the fitted maximal effect; nearly all actives have a fitted effect of over 65% in size
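Quantitative HTS format: each compound was titrated, incubated with 10 nM nuclease for 15 min at room temperature, then challenged with flap substrate at 50 nM final. Signal change over 15 min gave concentration–effect curves.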
RECQ1 inh = RECQ1 (human) helicase inhibition. P46063. RECQ1 DNA unwinding, red fluorescence kinetic read. Potency, µM (series often up to 57.3 µM), inactives show at the top dose activity, negative = inhibition, most hits filed as inhibitors. hit rate 0.54% among 240,000. AID 2549;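 further: potency means the concentration at half of the fitted maximal effect; plate controls were vehicle for no effect and no enzyme for full effect; nearly all actives have a fitted effect of over 30% in size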
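RECQ1T1 50 nM; forked duplex (20 bp + 30-nt ss tails) 200 nM, ATP 2 mM final; pH 8.0, 2 mM MgCl2, 2.5 ug/ml poly(dI-dC); 15 min compound preincubation; discontinuous kinetic read over 2 h at RT.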
BLM helicase inh = blocks DNA unwinding by human BLM helicase; AID 2528; Potency, µM (titrated, usually from 56.1 µM), inactives show top-dose activity change, negative = inhibition, actives largely listed as inhibitors; hit rate 0.2% among 350,000; P54132; recombinant BLM DNA unwinding, fluorescence dequenching;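 further: potency means the concentration at half of the fitted maximal effect; plate controls were vehicle for no effect and no enzyme for full effect; nearly all actives have a fitted effect of over 35% in size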
An asterisk follows results filed as active; i = inactive; ? = inconclusive; / = no result given; [ ] = remark or other dose. Unless noted, the call rests on the fitted dose curve; in most records, active means well fitted curve in the direction sought with a large enough effect; inconclusive means small, poorly fitted or top-dose-only effect, or another doubt; inactive means no such curve, though single readings can be large; an effect the other way counts as inactive or inconclusive. Unless noted, on the % scale 0 is the no-effect control and ±100 the full control effect.

SMILES	PI5P4Ka inh	KAT2A inh	APEX1 inh	FEN1 inh	RECQ1 inh	BLM helicase inh
Cc1ccc(Cn2c(/C=C/c3ccco3)nc3ccccc32)cc1	-64*	-8%	0%	0%	10%	-21%
C/C=C1\COC(C(=O)NC)(C(F)(F)F)C=C1C=C1CCCCC1 (stereo not drawn)	/	/	1%	0%	i	-4%
COc1ccc(Br)cc1C(=O)NC(=S)Nc1ccc(Cl)c(C(=O)O)c1	-65*	-5%	-3%	-5%	i	-4%
Cc1cc(N2CCN(c3ccccc3F)CC2)nc2cc(O)ccc12	8	13µM*	-1%	-6%	-11%	-5%
O=C(NNC(=O)C1[C@H]2CCCC[C@@H]12)Nc1cccc2ccccc12 (stereo partly drawn)	-1	25µM*	0%	17%	i	1%
Nc1ccn([C@@H]2O[C@H](CO)[C@H](O)C2(F)F)c(=O)n1	/	1%	/	/	/	3%
Cc1ccc(-c2csc3nc4c5ccccc5c(NCCCN(C)C)nn4c(=O)c23)cc1	-1	-9%	5%	20µM*	0%	112%
CCN(CC)CCOC(=O)c1ccc(N/C=C(/C#N)c2nc(-c3ccc(OC)c(OC)c3)cs2)cc1	-77*	-24%	-9%	?	-24%	24%
O=P1(O)OP(=O)(O)OP(=O)(O)O1.[Al]	/	31%	-3%	/	-6%	1%
O=C1C2C(c3ccccc3)CC=CC2C(c2ccc3ccccc3c2)N1Cc1ccccc1 (stereo not drawn)	/	/	-4%	5%	-3%	-9%
Cn1nnnc1Sc1ncnc2scc(-c3ccccc3)c12	-52*	-4%	-2%	3%	-15%	-8%
Cc1cc(C)nc(SCc2nnc(SCC(=O)Nc3nc(-c4ccccc4)cs3)n2C)n1	-8	-4%	-2%	1%	-4%	5%
COc1cc(/C=C/c2cncc(/C=C/c3cc(OC)c(OC)c(OC)c3)c2)cc(OC)c1OC	/	/	/	11%	/	/
CC(C)(C)NC(=O)C(c1ccncc1)N(C(=O)C1CSC(=O)C1)c1ccccc1 (stereo not drawn)	-3	-5%	2%	-20%	-9%	3%
c1csc(-c2nc(N3CCN(Cc4ccc5c(c4)OCCO5)CC3)c3ccccc3n2)c1	/	/	/	-9%	/	/
O=C(Nc1nc(-c2ccc(S(=O)(=O)N3CCCCCC3)cc2)cs1)c1ccccc1	/	-6%	17%	11%	i	-3%
CCCSc1nnc(NC(=O)CSc2sc3c(O)cc(=O)[nH]c3c2C#N)s1	-72*	?	64%[12.4 µM]	35µM*	/	22µM*
O=C1OC(O)C(C(Cl)Cl)=C1Cl (stereo not drawn)	/	/	-7%	/	-20%	/
Oc1ccc(/C=N/NC(=S)Nc2cccnc2)c(O)c1O	-96*	-9%	0.79µM*	4.5µM*	3.5µM*	-20%
Cc1cc([N+](=O)[O-])nn1CC(=O)Nc1cccc2nonc12	-73*	-2%	?	-9%	8%	-22%
COc1ccc(C(=O)O/N=C(\N)c2ccccn2)cc1	-71*	-7%	38%	0%	/	-3%
CCOC(=O)CNS(=O)(=O)c1ccc(F)cc1Br	/	/	3%	12%	i	3%
NS(=O)(=O)c1ccc(CCNC(=O)CSc2ccsc2[N+](=O)[O-])cc1	-67*	-2%	-1%	0%	-4%	-5%
COc1ccc(C(=O)O)c(O)c1OC	/	0%	-16%	/	-3%	4%
COc1ccc([C@@H]2CC(=O)c3c(O)cc(O[C@@H]4O[C@H](CO)[C@@H](O)[C@H](O)[C@H]4OC4O[C@@H](C)[C@H](O)[C@@H](O)[C@H]4O)cc3O2)cc1O (stereo partly drawn)	/	5%	-5%	/	-4%	3%
SMILES	PI5P4Ka inh	KAT2A inh	APEX1 inh	FEN1 inh	RECQ1 inh	BLM helicase inh
O=[N+]([O-])c1ccc(/C=N/NC(=S)Nc2ccccc2)o1	-60*	4%	24%	-12%	1%	0%
C=COC(=O)/C=C/C	/	1%	-1%	/	4%	-4%
CCOC(=O)C(C)Sc1nnc(CNC(=O)c2ccc(OC)cc2)n1C1CCCCC1 (stereo not drawn)	/	-5%	0%	10%	7%	-2%
NS(=O)(=O)c1ccc(NC(=O)CSc2nnc(NC3CC3)s2)cc1	?	-8%	11µM*	-2%	/	/
CC1(C)CC(=O)C2=C(C1)c1c(ccc3ccccc13)NC2c1cc([N+](=O)[O-])cc([N+](=O)[O-])c1O (stereo not drawn)	-59*	?	-5%	?	i	22µM*
O=C(O)c1cccc(N=NN2CCOCC2)c1	3	-3%	3%	-5%	i	-3%
O=C(Nc1ccc2[nH]ccc2c1)c1ccccc1	-18	-5%	?	-1%	i	-1%
COc1ccc(/C=C2\SC(=N)N(c3nccs3)C2=O)cc1OC	-23	-20%	-2%	79µM*	-6%	-5%
O=c1[nH]ncc2ccccc12	/	/	4%	/	-8%	/
O=C(Cc1cc(=O)oc2cc(O)ccc12)NC(Cc1ccc(Cl)cc1)C(=O)O (stereo not drawn)	-25	28µM*	0%	-6%	/	0%
COc1ccc(-c2nnc(NC(=O)c3ccc(S(=O)(=O)N4CCc5ccccc5C4)cc3)o2)cc1	-10	-5%	-1%	9%	i	-6%
COc1ccc(CCNC(=O)CSc2ccsc2[N+](=O)[O-])c(OC)c1	-57*	-17%	-3%	16%	0%	-4%
Brc1ccc[n+](CCc2ccccc2)c1	/	/	/	-18%	/	/
COc1ccccc1NC(C)C(=O)c1c[nH]c2ccccc12 (stereo not drawn)	/	/	/	5%	/	/
O=C(COC(=O)c1ccc([N+](=O)[O-])s1)NCCc1ccccc1	-4	-8%	?	?	/	/
C(=C\c1ccnc2ccccc12)/c1ccc(N2CCOCC2)cc1	/	/	/	45µM*	/	/
N#CC1=C(N)SC(N)=C(C#N)C1c1ccnc2ccccc12	-74*	-3%	10%	-5%	16%	-7%
Clc1ccc(Cn2c(/C=C/c3ccco3)nc3ccccc32)cc1	-78*	-14%	-3%	-17%	-29%	-7%
NNc1ccc([N+](=O)[O-])c2[nH][nH]c(=O)c12	-83*	/	/	/	/	/
CCOc1ccc2nc3cc(N)ccc3c(N)c2c1	/	?	?	/	i	?
O=C(NC(NC(=S)Nc1ccc(F)c([N+](=O)[O-])c1)C(Cl)(Cl)Cl)C(c1ccccc1)c1ccccc1 (stereo not drawn)	/	0%	-7%	/	-3%	-10%
C=CCOc1ccc(/C=C2\SC(=S)N(NS(=O)(=O)c3ccc(C)cc3)C2=O)cc1	-55*	?	-16%	-20%	/	-16%
O=C1c2ccccc2NC(c2cccc(F)c2)N1Cc1ccco1 (stereo not drawn)	/	-3%	7.9µM*	-6%	-19%	?
O=C(COC(=O)c1cc(NS(=O)(=O)c2cccs2)ccc1O)Nc1ccc(F)c(F)c1F	3	-4%	15%	-10%	i	-5%
